Among the data in PubChem BioAssay (Tox21) are Potency, outcome and max response values, retold here.

Several values for one entry are separate records, joined by “and”; a condition that tells them apart may be missing. Identical values can stand only once. Results filed as inconclusive are left out. Some compounds were tested as several samples or in several runs, with calls that do not always agree. Activity calls are given as the source filed them. Unless noted, calls come from the whole dose curve; as a rule, active = well fitted curve in the direction sought with a large enough effect in the repeat runs; inconclusive = weak or mixed curves; inactive = no such curve, though single readings can be large; an effect the other way counts as inactive or inconclusive.

A short description of experiment [1]: qHTS assay to identify small molecule agonists of H2AX (AID 1224845; active = well fitted activation curve with a large enough effect in the signal ratio in the repeat runs, not every such curve was filed as active; the % refers to the signal ratio). A digest of the protocol: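 Phospho-H2AX Ser139 measured by HTRF (ex 320 nm; em 665 and 620 nm) after 24 hr antibody incubation. Compounds, 15 concentrations, 0.76% DMSO, were applied to CHO-K1 cells for 3hr at 37C before lysis.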
On the technique in general: Quantitative high-throughput screening tests each substance at several concentrations.

Experiment [2] in a line: qHTS assay to identify small molecule agonists of the hypoxia (HIF-1) signaling pathway (AID 1224846; active = well fitted activation curve with a large enough effect in the signal ratio in the repeat runs, not every such curve was filed as active; the % refers to the signal ratio). A digest of the protocol:
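Steps: seed ME-180 HRE-bla cells (2,000/well, 0.5% dialyzed FBS); incubate 5 hrs at 37C; pin-transfer compounds or DMSO; incubate 17 hrs; add LiveBLAzer B/G substrate CCF4-AM; measure reporter activation by FRET.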

Experiment [3] can be described thus: qHTS assay to identify small molecule agonists of H2AX - cell viability counter screen (AID 1224847; calls by dose curve; note: nearly all actives have a fitted effect of over 30% in size; note: potency is the fitted concentration of half-maximal effect). A digest of the protocol: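 We seed wild-type CHO-K1 cells overnight, treat them for 3 hr at 37C with compounds in 15-concentration series, and quantify remaining viability by CellTiter-Glo luminescence.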
Experiment [4] can be described thus: qHTS RealTime-Glo MT Cell Viability Assay in HepG2 cells - 24 hour (AID 1224867). Note: nearly all actives have a fitted effect of over 50% in size. The gist of the method:
(§1)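 HepG2 suspension premixed with RealTime-Glo reagents is plated at 600 cells per well and left 5 h at 37 C/5% CO2. Compounds in DMSO then go in, and bioluminescence reflecting viable cell number is recorded over 40 h.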

Experiment [5] can be described thus: qHTS RealTime-Glo MT Cell Viability Assay in HEK293 cells - 32 hour (AID 1224868). Note: nearly all actives have a fitted effect of over 50% in size. Note: potency is the fitted concentration of half-maximal effect. The gist of the method:
(§2)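 Reads taken at 0, 8, 16, 24, 32 and 40 h from the same wells. HEK293 cells (600/well) carried RealTime-Glo reagents from seeding, with compound added after a 5 h settle at 37 C.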

Experiment [6] in a line: A CellTox Green Cytotoxicity Assay to monitor cytotoxicity in HEK293 cells - 0 hour (AID 1224869). Note: nearly all actives have a fitted effect of over 50% in size. The gist of the method: (§3)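 Cytotoxicity was tracked continuously in HEK293 cells by a DNA-binding dye excluded from viable cells. Compounds were transferred in DMSO 5 h after seeding; fluorescence was recorded at intervals up to 40 h.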
Experiment [7] is described as follows: qHTS RealTime-Glo MT Cell Viability Assay in HepG2 cells - 40 hour (AID 1224870). Note: nearly all actives have a fitted effect of over 50% in size. Note: potency is the fitted concentration of half-maximal effect. A digest of the protocol: (§4)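 Real-time viability: cells seeded at 600 per well together with NanoLuc and cell-permeant prosubstrate, compounds added after 5 h incubation. Luminescence tracked at 0, 8, 16, 24, 32 and 40 h of exposure.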
Experiment [8] can be described thus: A CellTox Green Cytotoxicity Assay to monitor cytotoxicity in HEK293 cells - 40 hour (AID 1224871). Note: nearly all actives have a fitted effect of over 45% in size. Note: potency is the fitted concentration of half-maximal effect. A digest of the protocol: as §3
Experiment [9] is described as follows: qHTS RealTime-Glo MT Cell Viability Assay in HepG2 cells - 8 hour (AID 1224873). Note: nearly all actives have a fitted effect of over 55% in size. A digest of the protocol: as §4
A short description of experiment [10]: qHTS RealTime-Glo MT Cell Viability Assay in HEK293 cells - 40 hour (AID 1224874). Note: nearly all actives have a fitted effect of over 50% in size. Note: potency is the fitted concentration of half-maximal effect. As to conditions: RealTime-Glo luminescence; max response: stronger effect = lower value. The gist of the method: (§5)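 Nonlytic bioluminescent viability monitoring. HEK293 at 600 cells/well with reagent; 5 h settle; compound transfer by pintool; plates held at 37 C and read at set time points.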

A short description of experiment [11]: A CellTox Green Cytotoxicity Assay to monitor cytotoxicity in HEK293 cells - 24 hour (AID 1224875). Note: series mostly up to about 77 µM; nearly all actives have a fitted effect of over 45% in size. The gist of the method: as §3
Experiment [12] can be described thus: qHTS RealTime-Glo MT Cell Viability Assay in HepG2 cells - 32 hour (AID 1224877). Note: nearly all actives have a fitted effect of over 55% in size. The gist of the method: as §1
A short description of experiment [13]: A CellTox Green Cytotoxicity Assay to monitor cytotoxicity in HepG2 cells - 24 hour (AID 1224878). Note: nearly all actives have a fitted effect of over 45% in size. Note: potency is the fitted concentration of half-maximal effect. A digest of the protocol: (§6)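 Real-time, homogeneous cytotoxicity readout: dead-cell DNA staining by CellTox Green in HepG2 monolayers, fluorescence measured at timed intervals up to 40 h of continuous compound exposure.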
The nature of experiment [14]: A CellTox Green Cytotoxicity Assay to monitor cytotoxicity in HepG2 cells - 40 hour (AID 1224879). Note: nearly all actives have a fitted effect of over 40% in size. Note: potency is the fitted concentration of half-maximal effect. The gist of the method: as §6
Experiment [15] in a line: qHTS RealTime-Glo MT Cell Viability Assay in HEK293 cells - 0 hour (AID 1224880). Note: top concentration of the series differs between compounds; nearly all actives have a fitted effect of over 45% in size. The gist of the method: as §5
Experiment [16] in a line: A CellTox Green Cytotoxicity Assay to monitor cytotoxicity in HEK293 cells - 32 hour (AID 1224881). Note: nearly all actives have a fitted effect of over 40% in size. Note: potency is the fitted concentration of half-maximal effect. A digest of the protocol: as §3
The nature of experiment [17]: qHTS RealTime-Glo MT Cell Viability Assay in HEK293 cells - 16 hour (AID 1224872). The gist of the method: as §2
Experiment [18] can be described thus: A CellTox Green Cytotoxicity Assay to monitor cytotoxicity in HepG2 cells - 16 hour (AID 1224876). Note: nearly all actives have a fitted effect of over 45% in size. The gist of the method:
as §6
% is set by controls: 0 for no effect and ±100 for the full control effect.

Consider `CC(C)(C)C(O)C(Oc1ccc(Cl)cc1)n1cncn1` (stereo not given), for which the Potency result in [1], in experiment [3], in [4], in experiment [6], in [7] and in [9] was “inactive” each time. For the same molecule, the Potency entry in [11], in experiment [12], in experiment [15] and in experiment [16] was “inactive” each time. Moreover, in experiment [2], the call was inactive. In addition, the Potency in experiment [5] was 12.3 µM (active); in experiment [8] it was 5.49 µM (active); in experiment [10], 11 µM (active); in [13], 43.6 µM (active); in [14], 43.6 µM (active).
For the molecule `C/C=C/C=O`, the Potency entry in experiment [1], in experiment [3], in [4], in [5], in experiment [6] and in experiment [7] was “inactive” each time. The Potency result in [8], in experiment [17], in [9], in experiment [11], in experiment [18] and in experiment [12] was “inactive” throughout. Also, the Potency entry in [13], in experiment [14], in [15] and in [16] was “inactive” in each case. In addition, the molecule was called inactive in [2]. In addition, the max response in experiment [10] was 5.18% (inactive).
As to `Clc1cc(Cl)c(Cl)c(Cl)c1`, the Potency result in experiment [1], in [3], in experiment [4], in experiment [5], in experiment [6] and in experiment [7] was “inactive” in each case. Moreover, the Potency result in experiment [17], in experiment [9], in experiment [11], in [18], in experiment [12] and in experiment [13] was “inactive” each time. Moreover, the Potency entry in experiment [14], in experiment [15] and in experiment [16] was “inactive” each time. The molecule was classed as inactive in [2]. Besides, the max response in experiment [10] was -4.38% (inactive).
Consider `NCCCNCCCN`, for which the Potency entry in experiment [1], in experiment [3], in experiment [4], in experiment [5], in experiment [6] and in [7] was “inactive” throughout. Also, the Potency result in experiment [17], in [9], in [18], in [12], in experiment [13] and in [14] was “inactive” in each case. Also, in experiment [15], the Potency entry was “inactive”. Moreover, the result in experiment [2] was inactive. The Potency in [8] and in experiment [16] was 62.6 µM (active) throughout. Also, the max response in experiment [10] is -7.03% (inactive).
For the molecule `CCOc1ccc(C(C)(C)COCc2cccc(Oc3ccccc3)c2)cc1`, the Potency result in [1], in experiment [3], in [4], in experiment [5], in experiment [6] and in experiment [7] was “inactive” each time. Besides, the Potency entry in experiment [8], in experiment [17], in experiment [9], in [11], in experiment [18] and in [12] was “inactive” each time. Moreover, the Potency entry in experiment [13], in [14], in [15] and in experiment [16] was “inactive” each time. Further, in experiment [2], the molecule was called inactive.
Turning to `CCOP(=S)(OCC)SCSCC`, the Potency result in experiment [1], in experiment [3], in experiment [4], in experiment [5], in experiment [6] and in experiment [7] was “inactive” in each case. Also, the Potency entry in [8], in experiment [17], in experiment [9], in [11], in experiment [18] and in experiment [12] was “inactive” each time. Further, the Potency result in [13], in [14] and in experiment [15] was “inactive” throughout. Moreover, the molecule was classed as inactive in experiment [2].
Turning to `CNC(C)Cc1ccccc1OC` (stereo not given), the Potency entry in experiment [1], in experiment [3], in experiment [4], in [5], in [6] and in [7] was “inactive” in each case. Also, the Potency result in experiment [8], in [17], in experiment [9], in experiment [11], in experiment [12] and in experiment [13] was “inactive” each time. In addition, the Potency result in experiment [14], in experiment [15] and in experiment [16] was “inactive” each time. Moreover, the outcome in [2] was inactive. Besides, the max response in experiment [10] is 1.99% (inactive).
In the case of `CCn1cc[n+](C)c1`, the Potency result in experiment [1], in experiment [4], in experiment [6], in experiment [8], in experiment [17] and in experiment [9] was “inactive” in each case. The Potency entry in experiment [11], in experiment [18], in experiment [12], in [13], in experiment [15] and in [16] was “inactive” in each case. Also, the molecule was classed as inactive in experiment [2]. The Potency entry in experiment [3] is “inactive and 102 µM (active)”; in experiment [5], “inactive and 1.75 µM (active)”; in [7] it was “inactive and 44 µM (active)”; in experiment [14], “inactive and 55.5 µM (active)”.
